# Results filed as inconclusive are left out. Calls of active or inactive are those of the source. Rule for the calls: active = hit-call score of the fitted dose curve at least 0.9, where 1 is the maximum; inconclusive = response in the unintended direction; inactive = score below 0.9.
# Read-out: Broad substrate specificity ATP-binding cassette transporter ABCG2 (Homo sapiens) (UniProt Q9UNQ0)
# Test: CLD_ABCG2_6hr: CellzDirect (CLD) Gene Expression Assay for ABC Transporter (ABCG2) at 6 hours (AID 2283660)
# Method: CLD_6hr is a cell-based, multiplexed-readout assay that uses hepatocyte, a human liver primary cell, with measurements taken at 6 hours after chemical dosing in a 96-well plate.CLD_ABCG2_6hr is one of 16 assay component(s) measured or calculated from the CLD_6hr assay. It is designed to make measurements of mRNA induction, a form of inducible reporter, as detected with chemiluminescence signals by Quantitative Nuclease Protection Assay (qNPA) technology.Data from the assay component CLD_ABCG2_6hr was analyzed at the endpoint, CLD_ABCG2_6hr, in the positive analysis fitting direction relative to DMSO as the negative control and baseline of activity. Using a type of inducible reporter, gain-of-signal activity can be used to understand changes in the reporter gene as they relate to the gene ABCG2. Furthermore, this assay endpoint can be referred to as a primary readout. To generalize the intended target to other relatable targets, this assay endpoint is annotated to the transporter intended target family, where subfamily is ABC transporter.
# Human hepatocyte cultures were treated daily for two consecutive days with fresh dosing solutions containing appropriate concentrations of the 320 ToxCast chemicals (chemical identities were blinded to CellzDirect and other ToxCast collaborators), vehicle control (0.2% DMSO), and positive control inducers as summarized in Table 1. Due to the large number of treatment groups and chemicals examined, the ToxCast chemicals were divided into two groups (spanning two independent cultures of hepatocytes from separate donor preparations (Hu778: ToxCast plates 1 and 2; Hu776: ToxCast plates 3 and 4). Each preparation of human hepatocyte cultures was treated with respective vehicle control, medium only control, set of six positive controls/reference chemicals for the five hepatic receptor pathways, and a subset of eight of the ToxCast chemicals (indoxacarb, pyrithiobac-sodium, norflurazon, cyhalofop-butyl, methomyl, thiram, acetochlor, and propiconazole). These replicate data, coupled with internal replicates designed within the blinded ToxCast chemical library, provided additional data to evaluate interindividual differences between hepatocyte preparations and their potential impact on chemical profiles.Cell morphology and integrity were evaluated using phase-contrast microscopy as an indicator of hepatocyte cell health (Tyson & Green, 1987). Cultures for each treatment group (i.e., media, vehicle [0.2% DMSO], positive control inducers [multiple concentrations], and the ToxCast chemicals [multiple concentrations]) were observed and cell morphology was assessed relative to vehicle control cultures at each harvest time point (0, 6, 24, or 48 h). […] Images were evaluated at the conclusion of the study to assess changes in cell integrity and account for the effects of chemical exposure on uncharacteristic changes in concentration-dependent gene expression profiles. The results from these determinations of apparent cytotoxicity were annotated (yes/no) alongside the corresponding qNPA data for reference.At the conclusion of each treatment period, hepatocyte cultures (96-well) were washed with 1 volume of HBSS, lysed by addition of 25 ul ArrayPlate lysis buffer (HTG, Tucson, AZ), and 70 ul/well of Denaturation Oil, denatured by incubation at 95C for 10 min, and frozen at approximately -70C until analysis by nuclease protection assay (qNPA) (Roberts et al., 2007). For qNPA analysis, cell lysates were thawed at 50C for approximately 30 min, qNPA probes were added, and samples were incubated at 95C for 10 min to begin the detection process by denaturing the target RNA, dissociating the duplexes and secondary structure hybridization. At the conclusion of the hybridization period, S1 nuclease reagent was added to each sample to digest all nonprotected nucleotides at 50C for 60-90 min. […]
# Broad substrate specificity ATP-binding cassette transporter ABCG2 (Homo sapiens), sequence (Q9UNQ0 whole entry, looked up): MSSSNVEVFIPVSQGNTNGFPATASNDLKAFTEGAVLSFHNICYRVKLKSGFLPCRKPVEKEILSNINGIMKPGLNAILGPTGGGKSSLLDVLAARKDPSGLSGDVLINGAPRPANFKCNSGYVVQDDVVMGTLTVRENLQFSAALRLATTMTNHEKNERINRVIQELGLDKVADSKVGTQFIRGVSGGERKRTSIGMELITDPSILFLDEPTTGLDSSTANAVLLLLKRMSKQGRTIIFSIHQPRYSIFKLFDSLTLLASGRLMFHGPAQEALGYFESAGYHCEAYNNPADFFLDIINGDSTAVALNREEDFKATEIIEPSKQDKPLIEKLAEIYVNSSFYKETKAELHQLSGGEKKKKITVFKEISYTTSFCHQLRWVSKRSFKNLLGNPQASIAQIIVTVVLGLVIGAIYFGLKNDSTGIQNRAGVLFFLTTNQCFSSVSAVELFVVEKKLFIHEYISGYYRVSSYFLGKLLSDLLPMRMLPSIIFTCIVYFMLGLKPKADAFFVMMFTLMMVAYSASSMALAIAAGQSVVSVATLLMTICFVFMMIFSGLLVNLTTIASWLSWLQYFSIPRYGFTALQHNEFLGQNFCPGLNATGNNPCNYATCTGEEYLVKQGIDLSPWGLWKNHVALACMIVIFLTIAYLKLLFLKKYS
row,Structure (SMILES),outcome
1,Cc1ccc(-c2c(Cl)nc(C#N)n2S(=O)(=O)N(C)C)cc1,inactive
2,CC(C)Oc1cc(-n2nc(C(C)(C)C)oc2=O)c(Cl)cc1Cl,inactive
3,C=CCC1=C(C)[C@@H](OC(=O)[C@@H]2[C@@H](C=C(C)C)C2(C)C)CC1=O,inactive
4,COc1nc(C)nc(NC(=O)NS(=O)(=O)c2ccccc2CCC(F)(F)F)n1,inactive
5,OC(c1ccc(Cl)cc1)(c1cncnc1)c1ccccc1Cl (configuration not stated),inactive
6,CCNc1nc(Cl)nc(NC(C)C)n1,inactive
7,O=C(O)COc1nc(Cl)c(Cl)cc1Cl,inactive
8,CCCCNC(=O)OCC#CI,inactive
9,CCCCNC(=O)n1c(NC(=O)OC)nc2ccccc21,inactive
10,CCOC(=O)CC(SP(=S)(OC)OC)C(=O)OCC (configuration not stated),inactive
11,Cc1cc(Cl)ccc1OCC(=O)O,inactive
12,COC(=O)C=C(C)OP(=O)(OC)OC,inactive
13,COC(=O)C(C)Oc1ccc(Oc2ccc(Cl)cc2Cl)cc1 (configuration not stated),inactive
14,COC(=O)N(OC)c1ccccc1COc1ccn(-c2ccc(Cl)cc2)n1,inactive
15,CS/C(C)=N/OC(=O)N(C)SN(C)C(=O)O/N=C(\C)SC,inactive
16,COc1nc(NC(C)C)nc(NC(C)C)n1,inactive
17,CCON=C(CC)C1=C(O)CC(c2c(C)cc(C)cc2C)CC1=O (configuration not stated),inactive
18,N#CC(CCc1ccc(Cl)cc1)(Cn1cncn1)c1ccccc1 (configuration not stated),inactive
19,CC(C)(C)c1ccc(CSc2cnn(C(C)(C)C)c(=O)c2Cl)cc1,inactive

row,Structure (SMILES),outcome
1,CCc1nn(C)c(C(=O)NCc2ccc(C(C)(C)C)cc2)c1Cl,inactive
2,Oc1ccccc1-c1ccccc1,inactive
3,COP(=S)(OC)Oc1nc(Cl)c(Cl)cc1Cl,inactive
4,CC1COC(Cn2cncn2)(c2ccc(Oc3ccc(Cl)cc3)cc2Cl)O1 (configuration not stated),inactive
5,C=CCC1=C(C)C(OC(=O)C2C(C=C(C)C)C2(C)C)CC1=O (configuration not stated),inactive
6,CO/C=C(/C(=O)OC)c1ccccc1Oc1cc(Oc2ccccc2C#N)ncn1,inactive
7,COc1nc(C)nc(NC(=O)NS(=O)(=O)c2ccccc2Cl)n1,inactive
8,COP(N)(=O)SC (configuration not stated),inactive
9,Fc1ccc(Oc2ccnc3cc(Cl)cc(Cl)c23)cc1,inactive
10,CN(C)C(=S)SSC(=S)N(C)C,inactive
11,COC(=O)c1ccccc1C(=O)OC,inactive
12,CNC(=S)S,inactive
13,CCCN(CCC)c1c([N+](=O)[O-])cc(S(N)(=O)=O)cc1[N+](=O)[O-],inactive
14,C#CCOS(=O)OC1CCCCC1Oc1ccc(C(C)(C)C)cc1 (configuration not stated),inactive
15,CCOc1cc(Oc2ccc(C(F)(F)F)cc2Cl)ccc1[N+](=O)[O-],inactive
16,O=C(Nc1ccccc1)Nc1ccnc(Cl)c1,inactive
17,N#Cc1nn(-c2c(Cl)cc(C(F)(F)F)cc2Cl)c(N)c1S(=O)C(F)(F)F (configuration not stated),inactive
18,Cc1c(F)c(F)c(COC(=O)C2C(/C=C(\Cl)C(F)(F)F)C2(C)C)c(F)c1F (configuration not stated),inactive
